The full list was thinned out, with hits kept by preference.
IDE exosite inh = exo-site inhibitors of human IDE, primary screen, biochemical, fluorescence anisotropy, probe displacement; purified IDE, FL-6b probe fluorescence polarization; active compounds read low; Insulin-degrading enzyme (Homo sapiens), P14735; 17,000 compounds, 6.3% hits; z-score at 20 µM; AID 1259349, 2017;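 active = z-score of -3 or lower, meaning strong loss of probe binding signal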;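 note: His-tagged human IDE residues 42-1019 made in E. coli with 30 nM FL-6b probe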
Target sequence (P14735 42-1019 limits assumed): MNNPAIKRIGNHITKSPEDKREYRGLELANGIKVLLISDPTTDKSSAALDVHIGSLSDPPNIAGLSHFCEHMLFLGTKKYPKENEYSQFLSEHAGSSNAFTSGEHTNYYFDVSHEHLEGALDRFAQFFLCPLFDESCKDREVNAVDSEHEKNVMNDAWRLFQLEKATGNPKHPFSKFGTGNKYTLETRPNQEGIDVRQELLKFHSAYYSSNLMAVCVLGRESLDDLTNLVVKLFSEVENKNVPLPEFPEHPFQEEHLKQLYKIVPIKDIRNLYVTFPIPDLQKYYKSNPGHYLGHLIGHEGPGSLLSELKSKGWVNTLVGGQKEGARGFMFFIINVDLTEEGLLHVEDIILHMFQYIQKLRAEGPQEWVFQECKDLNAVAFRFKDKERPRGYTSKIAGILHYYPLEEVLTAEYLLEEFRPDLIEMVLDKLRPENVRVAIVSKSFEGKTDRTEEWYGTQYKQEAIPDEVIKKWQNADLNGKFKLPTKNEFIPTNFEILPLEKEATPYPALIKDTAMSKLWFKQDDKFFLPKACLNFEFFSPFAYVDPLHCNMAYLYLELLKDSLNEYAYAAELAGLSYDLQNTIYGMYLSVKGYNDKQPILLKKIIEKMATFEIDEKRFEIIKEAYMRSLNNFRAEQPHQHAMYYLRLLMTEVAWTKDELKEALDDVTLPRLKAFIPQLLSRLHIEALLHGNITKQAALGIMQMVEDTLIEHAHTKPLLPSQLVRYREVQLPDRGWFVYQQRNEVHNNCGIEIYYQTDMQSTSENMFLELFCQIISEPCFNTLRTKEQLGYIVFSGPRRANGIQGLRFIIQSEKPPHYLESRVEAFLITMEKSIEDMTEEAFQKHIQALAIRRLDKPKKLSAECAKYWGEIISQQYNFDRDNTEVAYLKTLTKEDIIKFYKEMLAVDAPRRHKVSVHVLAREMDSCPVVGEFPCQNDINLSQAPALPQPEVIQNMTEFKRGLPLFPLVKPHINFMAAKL
* marks the source's active call; other numbers are inactive results; ! = a repeat was not active.

SMILES	IDE exosite inh
C/C=C/c1ccc(C2[C@H]3CNC[C@@H]2N3C(=O)Nc2ccccc2Cl)cc1 (stereo partly specified)	0.32
O=C(c1ccccn1)N1CC(=O)N2[C@H](CO)[C@H](c3ccc(C#Cc4ccccc4)cc3)[C@@H]2C1	-5.83*
O=C1C[C@@H](c2ccccc2)C(=O)N[C@H](c2ccccc2)C/C=C\C[C@@H](c2ccccc2)N1	-0.556
Cc1noc(C)c1S(=O)(=O)N(C)C[C@@H]1OCCCC[C@@H](C)Oc2ccc(NS(=O)(=O)c3cn(C)cn3)cc2C(=O)N([C@H](C)CO)C[C@@H]1C	-1.47
COc1cccc(CN2C[C@@H]3N[C@H](C2)C3c2ccc(-c3ccccc3F)cc2)c1 (stereo partly specified)	-5.06*!
N#C[C@H]1[C@H](c2ccc(C#Cc3ccc(F)cc3)cc2)[C@H](CO)N1C(=O)C1CCCC1	3.98
C[C@H]1CN([C@@H](C)CO)C(=O)CCCn2cc(nn2)CO[C@H]1CN(C)S(=O)(=O)c1ccc(-n2cccn2)cc1	-0.585
CCCNC(=O)N1[C@H](CO)[C@H](c2ccccc2-c2ccccc2)[C@@H]1C#N	1.79
Cc1cccc(S(=O)(=O)N2[C@@H]3CNC[C@H]2C3c2ccc(-c3cncnc3)cc2)c1 (stereo partly specified)	1.89
Cc1ccc(-c2ccc([C@@H]3[C@@H](CO)N4C(=O)CN(C(=O)c5ccncc5)C[C@H]34)cc2)cc1	-0.284
O=C(C1CCOCC1)N1CC(=O)N2[C@H](C1)[C@H](c1ccc(-c3ccccc3F)cc1)[C@@H]2CO	0.931
Cc1noc(C)c1S(=O)(=O)N(C)C[C@@H]1OCc2cn(nn2)CCCC(=O)N([C@H](C)CO)C[C@@H]1C	0.494
Cc1ccc(-c2ccc([C@H]3[C@@H](CO)N4CCCCN(C(=O)Nc5ccccc5)C[C@@H]34)cc2)cc1	0.981
Cn1cnc(S(=O)(=O)N2CCCCN3[C@H](C2)[C@@H](c2ccc(-c4ccccc4)cc2)[C@@H]3CO)c1	-1.52
Cc1cccc(-c2ccc([C@H]3[C@H](CO)N4C(=O)CN(C(=O)c5ccccc5)C[C@@H]34)cc2)c1	-7.39*
COc1ccc(-c2ccc([C@H]3[C@H](CO)N4C(=O)CN(C(=O)C5CCOCC5)C[C@@H]34)cc2)cc1	-1.15
O=C(Nc1cccc(F)c1)N1CC(=O)N2[C@H](CO)[C@H](c3ccc(C#Cc4cccnc4)cc3)[C@@H]2C1	0.38
O=C(Cc1ccccc1)N1CC(=O)N2[C@@H](CO)[C@H](c3ccc(-c4cccc(F)c4)cc3)[C@@H]2C1	-2.43
OC[C@@H]1[C@H](c2ccc(/C=C/c3ccccc3)cc2)[C@H]2CN(Cc3cccnc3)CCCCN12	-5.37*
O=C(c1ccncc1)N1CCCCN2[C@H](C1)[C@H](c1ccc(C#Cc3ccccn3)cc1)[C@@H]2CO	-2.18
COc1ccccc1C#Cc1ccc([C@H]2[C@H](C#N)N(C(=O)C3CCCCC3)[C@H]2CO)cc1	-6.29*
O=C(c1cnccn1)N1CC(=O)N2[C@H](CO)[C@H](c3ccc(-c4cccc(F)c4)cc3)[C@@H]2C1	-0.306
OC[C@H]1[C@H](c2ccc(-c3ccc(F)cc3)cc2)[C@H]2CN(Cc3cccnc3)CCCCN21	1.38
O=C(NC1CCCC1)N1CCCCN2[C@H](CO)[C@H](c3ccc(-c4ccccc4)cc3)[C@@H]2C1	-0.47
O=C(c1cccnc1)N1CC(=O)N2[C@H](CO)[C@@H](c3ccc(/C=C/c4ccccc4)cc3)[C@H]2C1	-5.41*
SMILES	IDE exosite inh
COc1cccc(C#Cc2ccc([C@@H]3[C@H]4CN(C(=O)C5CC5)CC(=O)N4[C@H]3CO)cc2)c1	-0.0636
CS(=O)(=O)N1CCCCN2[C@H](C1)[C@@H](c1ccc(C#Cc3ccccn3)cc1)[C@@H]2CO	-3.32*
C/C=C/c1ccccc1[C@@H]1[C@H](C#N)N(C(=O)Cc2ccccn2)[C@H]1CO	-0.393
O=C(C1CCOCC1)N1CC(=O)N2[C@H](CO)[C@H](c3ccc(-c4ccccc4F)cc3)[C@@H]2C1	-1.71
CN(C)CC(=O)N1C[C@@H]2N[C@H](C1)C2c1ccc(/C=C/c2ccccc2)cc1 (stereo partly specified)	-5.64*!
COc1ccc(C(=O)Nc2ccc3c(c2)C(=O)N(C)[C@H]2CC[C@H](CC(=O)NCC4CC4)O[C@@H]2CO3)cc1	-0.443
COCC(=O)NC[C@H]1N[C@H](CO)[C@@H]1c1ccc(C2=CCCCC2)cc1	3.26
COc1ccccc1C#Cc1ccc([C@H]2[C@H]3CN(CCC(F)(F)F)CCCCN3[C@H]2CO)cc1	-7.19*
N#C[C@@H]1[C@@H](c2ccccc2C2=CCCCC2)[C@@H](CO)N1C(=O)CN1CCOCC1	-0.507
N#C[C@H]1[C@H](c2ccccc2-c2ccccc2F)[C@@H](CO)N1C(=O)Cc1ccccc1	-0.136
CCS(=O)(=O)N1CC(=O)N2[C@H](CO)[C@@H](c3ccc(C#CC4CC4)cc3)[C@@H]2C1	-2.72
CO[C@H]1CC[C@H]2CCOc3c(C#N)cccc3C(=O)N(C)CC3(CCCCC3)CC(=O)N(C)C[C@H]1O2	0.0147
Cc1cccc(-c2ccc([C@@H]3[C@@H](CO)N4C(=O)CN(C(=O)c5ccccc5)C[C@H]34)cc2)c1	-1.39
O=C(Cc1ccccc1)N1CC(=O)N2[C@H](CO)[C@@H](c3ccc(C#Cc4ccccc4)cc3)[C@H]2C1	-1.77
Cc1ccccc1-c1ccc([C@@H]2[C@@H](CO)N3C(=O)CN(C(=O)c4ccncc4)C[C@H]23)cc1	-2.31
COCCN(C[C@H]1[C@H](c2ccccc2)[C@@H](CO)N1C(=O)C1CCC1)C(C)=O	3.4
CCCC#Cc1ccc([C@H]2[C@H]3CN(C(=O)NCCC)CC(=O)N3[C@H]2CO)cc1	2.21
C[C@@H]1CN([C@@H](C)CO)C(=O)CCCn2cc(nn2)CO[C@@H]1CN(C)C(=O)Nc1ccc2c(c1)OCO2	-0.98
CCCC#Cc1ccc([C@@H]2[C@H](CO)N3CCCCN(CC4CC4)C[C@@H]23)cc1	4.1
CN(C)C(=O)c1cccc(-c2ccc([C@@H]3[C@@H](CO)N(C(=O)C4CCCCC4)[C@H]3C#N)cc2)c1	4.6
O=C(c1ccccc1)N1CC(=O)N2[C@@H](CO)[C@H](c3ccc(C#Cc4ccccc4)cc3)[C@@H]2C1	-3.81*
O=C(Cc1ccncc1)NCC[C@@H]1CC[C@@H](NS(=O)(=O)c2ccccc2Cl)[C@H](CO)O1	-0.0877
O=C1CN(Cc2ccc(F)cc2)C[C@@H]2[C@H](c3ccc(-c4cccnc4)cc3)[C@@H](CO)N12	1.29
O=C(CC1CC1)N1CC2(C1)[C@@H](c1ccccc1)[C@@H](CO)N2Cc1ccccn1	0.787
Cc1ccc(-c2ccc([C@H]3[C@H]4CN(C(=O)CN5CCOCC5)CC(=O)N4[C@H]3CO)cc2)cc1	0.399
SMILES	IDE exosite inh
O=C(CN1CCOCC1)N1CCCCN2[C@@H](CO)[C@@H](c3ccc(C#Cc4ccccc4F)cc3)[C@@H]2C1	-4.63*
COc1ccc(C#Cc2ccc([C@H]3[C@@H](CO)N4C(=O)CN(C(=O)c5ccccc5)C[C@H]34)cc2)cc1	2.19
OC[C@@H]1[C@H](c2ccc(-c3ccccc3)cc2)[C@H]2CN(CCC(F)(F)F)CCCCN12	2.39
COc1ccc2c3c([nH]c2c1)[C@H](CO)N(C(=O)Nc1ccc(F)cc1)CC31CN(C(=O)c2ccccn2)C1	0.233
Cc1ccccc1-c1ccc([C@@H]2[C@H]3CN(C(=O)c4cccnc4)CC(=O)N3[C@H]2CO)cc1	-19.7*
COc1ccccc1-c1ccc([C@H]2[C@@H](CO)N3CCCCN(C(=O)c4ccncc4)C[C@H]23)cc1	-17.2*
CCCC#Cc1ccc([C@H]2[C@@H](CO)N[C@@H]2CN(C(C)=O)C2CCCC2)cc1	-0.97

Bioassay records (PubChem BioAssay)
